Read-out in test [1]: Macrophage colony-stimulating factor (MCSF), CSF1 (gene 1435)
The test is described as follows: BSK_hDFCGF_MCSF: BioMAP Diversity Plus: hDFCGF Assay for Macrophage colony-stimulating factor (MCSF) Biomarker Activity (AID 2283060). The conditions noted are these: primary human foreskin fibroblasts; actives raise or lower the signal. The essentials: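 fibroblasts (human foreskin, primary), 24 h post-dose; M-CSF by ELISA; bidirectional fit, DMSO = baseline.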

The nature of test [2]: BSK_hDFCGF_SRB: Viability Assessment in the BioMAP Diversity Plus: hDFCGF Assay (AID 2283061).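 Note: cells exposed to compound for 24 h before the read.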 The conditions noted are these: primary human foreskin fibroblasts. The essentials: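 SRB-based viability read on primary human skin fibroblasts at 24 h: TCA fixation, 0.1% dye, 560 nm. Gain or loss of signal is fitted against the DMSO negative control.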
Read-out in test [3]: TIMP metallopeptidase inhibitor 1 (TIMP1), TIMP1 (gene 7076)
The test is described as follows: BSK_hDFCGF_TIMP1: BioMAP Diversity Plus: hDFCGF Assay for TIMP metallopeptidase inhibitor 1 (TIMP1) Biomarker Activity (AID 2283062). The settings on record: primary human foreskin fibroblasts; actives raise or lower the signal. Put shortly:
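Bidirectional curve fitting against DMSO baseline yielded this endpoint, based on ELISA detection of TIMP-1 in primary human foreskin fibroblasts exposed to compound for 24 h.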

Read-out in test [4]: Monokine induced gamma interferon (MIG), CXCL9 (gene 4283)
The test is described as follows: BSK_hDFCGF_MIG: BioMAP Diversity Plus: hDFCGF Assay for Monokine induced gamma interferon (MIG) Biomarker Activity (AID 2283063). The settings on record: primary human foreskin fibroblasts; actives raise or lower the signal. The essentials: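 Endpoint derived by bidirectional fitting relative to DMSO; MIG quantified via ELISA in primary human foreskin fibroblasts harvested 24 h after dosing.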

Read-out in test [5]: Matrix Metallopeptidase 1 (MMP1), MMP1 (gene 4312)
The test is described as follows: BSK_hDFCGF_MMP1: BioMAP Diversity Plus: hDFCGF Assay for Matrix Metallopeptidase 1 (MMP1) Biomarker Activity (AID 2283064). The conditions noted are these: primary human foreskin fibroblasts; actives raise or lower the signal. The essentials:
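Primary human foreskin fibroblasts exposed to chemicals for 24 h; MMP1 measured by ELISA. Cytotoxicity tracked by SRB staining in parallel cultures; bidirectional fit relative to DMSO.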

Read-out in test [6]: Vascular cell adhesion molecule 1 (VCAM1), VCAM1 (gene 7412)
The test is described as follows: BSK_hDFCGF_VCAM1: BioMAP Diversity Plus: hDFCGF Assay for Vascular cell adhesion molecule 1 (VCAM1) Biomarker Activity (AID 2283065).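 For AC50: VCAM-1 protein level quantified by ELISA after 24 h chemical exposure.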 The conditions noted are these: primary human foreskin fibroblasts; actives raise or lower the signal. The essentials: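 Measured after 24 h chemical treatment of primary human skin fibroblasts, VCAM-1 was detected by ELISA and concentration-response analysed in both directions versus DMSO vehicle.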

Read-out in test [7]: Plasminogen activator inhibitor-1 (PAI1), SERPINE1 (gene 5054)
The test is described as follows: BSK_hDFCGF_PAI1: BioMAP Diversity Plus: hDFCGF Assay for Plasminogen activator inhibitor-1 (PAI1) Biomarker Activity (AID 2283066). The conditions noted are these: primary human foreskin fibroblasts; actives raise or lower the signal. Put shortly: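 Human foreskin fibroblasts in the hDFCGF system were dosed with compound for 24 h; PAI-1 was quantified by ELISA. Bidirectional curve fitting used DMSO as negative control and baseline.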

Read-out in test [8]: Intercellular Adhesion Molecule 1 (ICAM1), ICAM1 (gene 3383)
The test is described as follows: BSK_KF3CT_ICAM1: BioMAP Diversity Plus: KF3CT Assay for Intercellular Adhesion Molecule 1 (ICAM1) Biomarker Activity (AID 2283067). The settings on record: primary human keratinocytes with fibroblasts; actives raise or lower the signal. Put shortly: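 Bidirectional curve fitting against a DMSO baseline was applied to ICAM-1 ELISA signal from primary human skin co-cultures harvested 24 h after treatment, with SRB staining of parallel wells for overt cytotoxicity.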

Read-out in test [9]: Interferon-gamma inducible Protein 10 (IP10), CXCL10 (gene 3627)
The test is described as follows: BSK_KF3CT_IP10: BioMAP Diversity Plus: KF3CT Assay for Interferon-gamma inducible Protein 10 (IP10) Biomarker Activity (AID 2283068). The conditions noted are these: primary human keratinocytes with fibroblasts; actives raise or lower the signal. Put shortly: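 KF3CT co-culture (keratinocytes + foreskin fibroblasts), 24 h compound, IP-10 by ELISA; bidirectional fit vs DMSO baseline.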

Test [10] is described as follows: BSK_KF3CT_SRB: Viability Assessment in the BioMAP Diversity Plus: KF3CT Assay (AID 2283069).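 Note: total protein by sulforhodamine B staining as a cytotoxicity measure; read 24 h after compound addition; fitted for both signal gain and loss against DMSO baseline.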 The settings on record: primary human keratinocytes with fibroblasts. The essentials: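 Human keratinocyte and foreskin fibroblast co-culture exposed to chemical for 24 h. Total protein measured in parallel cultures by 0.1% sulforhodamine B staining after 10% TCA fixation, read at 560 nm; bidirectional fit relative to DMSO.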

Where “and” joins values, the source holds several entries; their conditions need not be identical. Equal values may be shown once. Calls of active or inactive are those of the source. Rule for the calls: active = hit-call score of the fitted dose curve at least 0.9, where 1 is the maximum; inactive = score below 0.9.

Usually AC50 stands for the concentration at which the activity in the assay is half-maximal.

For the compound `O=C(O)C(F)(OC(F)(F)C(F)(OC(F)(F)C(F)(OC(F)(F)C(F)(F)C(F)(F)F)C(F)(F)F)C(F)(F)F)C(F)(F)F` (stereo not given), the result in test [1], in test [2], in test [3], in test [4], in [5] and in test [6] was inactive. Further, the outcome in test [7], in test [8], in test [9] and in test [10] was inactive.
On to `CCCCCCOC(=O)c1ccccc1O`, for which the AC50 in test [1] is 34.8 µM (active) and 35.1 µM (active); in [2] it was 40 µM (active) and 44.8 µM (active); in test [3], 39.7 µM (active) and 31.2 µM (active); in test [4], 18.2 µM (active) and 21.3 µM (active); in [5] it was 35.8 µM (active); in test [6], 33.1 µM (active) and 35.3 µM (active). For the same compound, the AC50 in test [7] is 39.3 µM (active) and 39.6 µM (active). Moreover, the result in [8], in test [9] and in test [10] was inactive.
For the compound `CCCCCCCCCCCCCCCC[N+](C)(C)Cc1ccccc1`, the concentration at half-maximal activity (AC50) was 1.97 µM (active) in test [1]; 5.13 µM (active) in test [2]; 1.71 µM (active) in test [3]; 3.62 µM (active) in [4]; 4.17 µM (active) in test [5]; 1.91 µM (active) in [6]. The half-maximal activity concentration (AC50) in test [7] is 1.52 µM (active); in test [8] it was 6.06 µM (active); in test [9] it was 3.64 µM (active); in test [10], 5.1 µM (active).
In the case of `OCC(F)(F)C(F)(F)C(F)(F)F`, the outcome in test [1], in test [2], in [3], in test [4], in test [5] and in test [6] was inactive. Besides, the outcome in [7], in test [8], in test [9] and in [10] was inactive.
Consider `CCCCCCC(C)OC(=O)CCCCC(=O)OC(C)CCCCCC` (stereo not given), for which the result in test [1], in [2], in test [3], in test [4], in test [5] and in [6] was inactive. The result in test [7], in test [8], in test [9] and in test [10] was inactive.
As to `CCN(CC)c1ccc2c(C)cc(=O)oc2c1`, the outcome in [1], in test [2], in test [3], in test [4], in test [5] and in test [7] was inactive. Further, the outcome in test [8], in test [9] and in test [10] was inactive. Also, the half-maximal activity concentration (AC50) in test [6] was 30.5 µM (active).
In the case of `FC(F)(F)C(F)(F)CNCC(F)(F)C(F)(F)F`, the outcome in test [1], in test [2], in [3], in test [4], in [5] and in test [6] was inactive. For the same compound, the result in [7], in test [8], in test [9] and in [10] was inactive.
With `O=C(O)C(F)(F)C(F)(F)C(F)(F)F`, the result in test [1], in test [2], in [3], in [4], in [5] and in test [6] was inactive. The outcome in [7], in test [8], in test [9] and in [10] was inactive.
For the compound `C=CC/C=C/C/C=C/C/C=C/C`, the outcome in [1], in [2], in test [3], in test [4], in [6] and in test [8] was inactive. Also, the result in test [9] and in test [10] was inactive. Further, the AC50 in test [5] was 0.016 µM (active); in test [7], 0.141 µM (active).
Take `O=C(O)C(F)(F)C(F)(F)OC(F)(F)F`: the result in [1], in test [2], in test [3], in test [4], in [5] and in test [6] was inactive. In addition, the result in [7], in [8], in test [9] and in test [10] was inactive.
For `OCCCC(F)(F)C(F)(F)C(F)(F)C(F)(F)C(F)(F)C(F)(F)C(F)(F)F`, the AC50 in [1] was 15.6 µM (active) and 16.6 µM (active); in test [2] it was 18.3 µM (active) and 17.2 µM (active); in test [3], 14.6 µM (active) and 14.4 µM (active); in test [4], 16.3 µM (active) and 14.6 µM (active); in [5], 13 µM (active) and 15 µM (active); in test [6], 11 µM (active) and 9.2 µM (active). Further, the half-maximal activity concentration (AC50) was 15.3 µM (active) and 14.9 µM (active) in [7]; 28.3 µM (active) and 47.3 µM (active) in test [8]; 23.9 µM (active) and 49.7 µM (active) in test [9]; 24.2 µM (active) and 49 µM (active) in test [10].
Consider `C=C(C)C(=O)OCCC(F)(F)C(F)(F)C(F)(F)C(F)(F)C(F)(C(F)(F)F)C(F)(F)F`, for which the result in test [1], in test [2], in test [3], in test [4], in test [5] and in [6] was inactive. Moreover, the outcome in [7], in [8], in test [9] and in test [10] was inactive.
On to `O=S(=O)(O)C(F)(F)C(F)(F)C(F)(F)C(F)(F)C(F)(F)C(F)(F)C(F)(F)F`, for which the result in test [1], in test [2], in test [3], in test [4], in test [5] and in test [6] was inactive. Also, the outcome in test [7], in test [8], in test [9] and in test [10] was inactive.
For `O=C(CC(=O)C(F)(F)C(F)(F)F)C(F)(F)F`, the result in test [1], in test [2], in test [3], in test [4], in test [5] and in [6] was inactive. Also, the outcome in test [7], in test [8], in [9] and in [10] was inactive.
In the case of `CC(C)(C)C(=O)CC(=O)C(F)(F)C(F)(F)C(F)(F)F`, the outcome in test [1], in [2], in test [3], in [4], in [5] and in test [6] was inactive. Further, the outcome in test [7], in test [8], in test [9] and in [10] was inactive.
For the compound `O=P(O)(O)OCCC(F)(F)C(F)(F)C(F)(F)C(F)(F)C(F)(F)C(F)(F)F`, the result in [1], in test [2], in test [3], in [4], in test [5] and in test [6] was inactive. The outcome in [7], in test [8], in test [9] and in test [10] was inactive.
On to `O=C(O)C(F)(F)C(F)(F)C(F)F`, for which the result in test [1], in [2], in test [3], in test [4], in [5] and in test [6] was inactive. In addition, the result in test [7], in [8], in test [9] and in [10] was inactive.

For the origin of these results see PubChem BioAssay (EPA / NIEHS).
